The values below come from PubChem BioAssay (NCI).

Compounds without any hit were thinned out: in the full panel of roughly 83,000, 20% have a hit.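 The endpoint reported here, percent growth, reads 100 for growth as untreated, 0 for no net growth and -100 for all cells dead.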 A number with no mark means an inactive call. Activity calls are given as the source filed them. Rule for the calls: active = growth percent below 10; inactive = the rest.

Some test systems named below: HT29 colon; SNB-75 CNS; SNB-19 CNS; U251 CNS; PC-3 prostate; SK-MEL-5 melanoma; UACC-62 melanoma; LOX IMVI melanoma; SK-MEL-28 melanoma; SK-MEL-2 melanoma.
Assay in all cases: NCI-60 one-dose screen, 48 h (100 = growth as untreated, 0 = no growth, -100 = all killed)
Settings in all cases: 10 µM unless noted

Take `Nc1ccc2c3c(cccc13)-c1ccccc1-2`: the growth in the assay on HT29 colon is 108%; in the assay on SNB-75 CNS, 74.2%; in the assay with SNB-19 CNS, 97.7%; in the assay on U251 CNS, 94.9%; in the assay on PC-3 prostate, 73%; in the assay with SK-MEL-5 melanoma, 98.4%. The growth in the assay with UACC-62 melanoma was 84.7%; with LOX IMVI melanoma, 91.7%; with SK-MEL-28 melanoma, 110%.
For `COc1ccc2nc(NC(=O)c3cc(-c4ccc(F)cc4)n4nc(-c5ccccc5)cc4n3)sc2c1`, the growth is 92.5% in the assay on HT29 colon; 80.4% in the assay on SNB-75 CNS; 83.3% in the assay with SNB-19 CNS; 64.2% in the assay on U251 CNS; 63.7% in the assay with PC-3 prostate; 55.5% with SK-MEL-5 melanoma. Moreover, the growth in the assay on UACC-62 melanoma was 67.9%; with LOX IMVI melanoma it was 67.9%; in the assay on SK-MEL-28 melanoma, 73.1%.
For the compound `CCN(CC)CCOc1ccc(C2=C(c3ccccc3)CCc3cc(OC)ccc32)cc1`, the growth with HT29 colon is -50% (active); in the assay with SNB-75 CNS, 44.2%; in the assay on SNB-19 CNS, 53.8%; with U251 CNS, 22.2%; in the assay with PC-3 prostate, 7.49% (active); with SK-MEL-5 melanoma, -68% (active). Besides, the growth in the assay on UACC-62 melanoma is -60.2% (active); in the assay with LOX IMVI melanoma, -59.6% (active); in the assay with SK-MEL-28 melanoma it was -96.2% (active); in the assay with SK-MEL-2 melanoma, -83.1% (active).
Consider `Cn1c(=O)c2nc(SCc3ccccc3)n(C)c2n(C)c1=O`, for which the growth is 113% in the assay on HT29 colon; 104% in the assay on SNB-75 CNS; 89.4% with SNB-19 CNS; 101% in the assay with U251 CNS; 102% in the assay with PC-3 prostate; 101% in the assay with SK-MEL-5 melanoma. The growth with UACC-62 melanoma was 109%; in the assay on LOX IMVI melanoma, 99.1%; in the assay on SK-MEL-28 melanoma, 119%; in the assay with SK-MEL-2 melanoma it was 101%.
On to `COc1ccc(-c2noc(N)c2-c2cc(OC)c3c(c2)OCO3)cc1`, for which the growth is 7.22% (active) in the assay with HT29 colon; 3.98% (active) in the assay with SNB-75 CNS; 53.5% in the assay on SNB-19 CNS; 10.7% in the assay with U251 CNS; 31.1% with PC-3 prostate; 21.2% in the assay on SK-MEL-5 melanoma. Further, the growth in the assay with UACC-62 melanoma is 44.1%; in the assay on LOX IMVI melanoma, 29.7%; in the assay with SK-MEL-28 melanoma it was 51.8%.
On to `COc1ccc2[nH]cc(/C=C3/C(=O)Nc4ccc(Cl)cc43)c2c1`, for which the growth was 17.5% with HT29 colon; -1.24% (active) with SNB-75 CNS; 70.7% in the assay on SNB-19 CNS; 38% with U251 CNS; 64.6% in the assay with PC-3 prostate; 55.2% in the assay with SK-MEL-5 melanoma. In addition, the growth with UACC-62 melanoma is 51.8%; in the assay on LOX IMVI melanoma, 17.7%; in the assay on SK-MEL-28 melanoma, 81.1%.
In the case of `C=C(C)[C@@H]1C/C=C(/C=O)CC[C@@H]2O[C@@]2(C)CC/C=C(\C)CC1`, the growth in the assay on HT29 colon is 127%; in the assay on SNB-75 CNS, 87.1%; with SNB-19 CNS, 110%; with U251 CNS, 104%; in the assay with PC-3 prostate, 63.3%; with SK-MEL-5 melanoma, 101%. The results for the growth in the assay with UACC-62 melanoma, in the assay with LOX IMVI melanoma and in the assay on SK-MEL-28 melanoma were 92.3%, 93.3% and 118%, respectively.
As to `COc1ccc(-n2nc3c(c2-c2ccc(OC)c(OC)c2)-c2oncc2CC3)cc1`, the growth in the assay with HT29 colon was 80%; in the assay on SNB-75 CNS, 94.2%; in the assay on SNB-19 CNS, 96.9%; in the assay on U251 CNS, 85.3%; with PC-3 prostate, 88.3%; with SK-MEL-5 melanoma it was 81.8%. Besides, the growth was 73.3% in the assay with UACC-62 melanoma, 58.1% in the assay on LOX IMVI melanoma and 75.1% with SK-MEL-28 melanoma.
`CSc1nc2c(c(=O)[nH]1)C(c1ccc(Cl)cc1)C1=C(N2)/C(=C/c2ccc(Cl)cc2)CNC1` (stereo not drawn): the growth with HT29 colon is -36.6% (active); in the assay with SNB-75 CNS it was 51.9%; with SNB-19 CNS it was 46.8%; in the assay with U251 CNS, -16.1% (active); in the assay with PC-3 prostate, 42%; with SK-MEL-5 melanoma, 77.1%. Also, the growth with UACC-62 melanoma is 89.2%; in the assay with LOX IMVI melanoma, -61.3% (active); in the assay with SK-MEL-28 melanoma, 87.9%; in the assay with SK-MEL-2 melanoma, 78.4%.
Consider `O=C(O)c1ccccc1C(=O)OC1CCCC2CCCC21` (stereo not drawn), for which the growth in the assay with HT29 colon is 100%; with SNB-75 CNS it was 96.5%; with SNB-19 CNS it was 104%; in the assay on U251 CNS, 114%; in the assay on PC-3 prostate it was 97.5%; in the assay with SK-MEL-5 melanoma, 104%. The growth in the assay on UACC-62 melanoma was 97%; with LOX IMVI melanoma it was 95.1%; with SK-MEL-28 melanoma it was 109%; in the assay with SK-MEL-2 melanoma it was 136%.
Regarding `COc1ccc2[nH]cc(/C=C3/C(=O)Nc4ccc(F)cc43)c2c1`, the growth is 79.1% in the assay with HT29 colon; 43.2% with SNB-75 CNS; 88.2% in the assay on SNB-19 CNS; 80.1% in the assay with U251 CNS; 76.4% in the assay on PC-3 prostate; 93.1% in the assay with SK-MEL-5 melanoma. Further, the growth with UACC-62 melanoma is 73.5%; in the assay on LOX IMVI melanoma it was 74.9%; with SK-MEL-28 melanoma, 96.2%; with SK-MEL-2 melanoma it was 91.7%.
With `O=C1C2C3C=CC(O3)C2C(=O)N1Nc1ccccc1` (stereo not drawn), the growth in the assay with HT29 colon was 112%; with SNB-75 CNS it was 93.3%; in the assay on SNB-19 CNS it was 111%; with U251 CNS, 109%; in the assay with PC-3 prostate, 97.5%; in the assay with SK-MEL-5 melanoma it was 109%. The growth in the assay on UACC-62 melanoma was 100%; with LOX IMVI melanoma it was 98%; in the assay with SK-MEL-28 melanoma, 105%.
As for `O=C(c1ccccc1)c1ccco1`, the growth in the assay on HT29 colon is 103%; in the assay on SNB-75 CNS, 80.3%; in the assay on SNB-19 CNS it was 93.1%; in the assay on U251 CNS, 99.1%; with PC-3 prostate, 95.4%; in the assay with SK-MEL-5 melanoma, 106%. The growth in the assay with UACC-62 melanoma is 93%; in the assay with LOX IMVI melanoma it was 89.8%; in the assay on SK-MEL-28 melanoma it was 111%; with SK-MEL-2 melanoma it was 104%.
As to `COc1ccc(-n2nnc(C(=O)O)c2-c2cc(OC)c(OC)c(OC)c2)cc1`, the growth is 97.2% in the assay on HT29 colon; 95.5% in the assay with SNB-75 CNS; 104% with SNB-19 CNS; 95.9% in the assay with U251 CNS; 106% in the assay on PC-3 prostate; 104% in the assay with SK-MEL-5 melanoma. Moreover, the growth in the assay on UACC-62 melanoma was 109%; in the assay on LOX IMVI melanoma, 94.9%; in the assay with SK-MEL-28 melanoma, 104%; with SK-MEL-2 melanoma, 95%.
